One test relates to Mel-DCC-11. Briefly: cell viability relative to DMSO control (fraction of DMSO control); higher = less cytotoxic, active = 0.5 or less. The following applies: 1 µM; 120 h. The essentials: (§1)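 A library of 315 approved anti-cancer drugs (TargetMol) was acoustically pre-spotted into 384-well plates and tested at 1 µM in duplicate for 120 h. Cells were added in 40 µl per well: NHEM-hTERT immortalized melanocytes at 2500/well, and patient-derived Mel-DCC-11 and its resistant subline Mel-DCC-11-R at 1500/well. The subline was tested both alone and with 8 µM of its selecting drug. Viability was read by ATPlite 1step luminescence, normalised to DMSO controls and averaged over duplicates.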

Another test concerns NHEM-hTERT. Described as above. The following applies: 1 µM; 120 h. The essentials:
as §1

The next test relates to Mel-DCC-11-R. Briefly: cell viability relative to DMSO control (fraction of DMSO control); higher = less cytotoxic, active = 0.8 or less. The following applies: 1 µM, 120 h. The essentials: as §1

A number with no mark means an inactive call.

Regarding `O=c1cc(O)c(Cl)c[nH]1` [Gimeracil], the cell viability was 1.14 in the test on Mel-DCC-11, 0.996 with NHEM-hTERT, 0.944 in the test on Mel-DCC-11-R (vemurafenib co-treatment 0 µM) and 1.13 with Mel-DCC-11-R (vemurafenib co-treatment 8 µM).

Regarding `Cc1cc(Nc2cc(N3CCN(C)CC3)nc(Sc3ccc(NC(=O)C4CC4)cc3)n2)n[nH]1` [Tozasertib], the cell viability with Mel-DCC-11 was 1.56; in the test on NHEM-hTERT, 0.841; in the test on Mel-DCC-11-R (vemurafenib co-treatment 0 µM), 1.14; in the test with Mel-DCC-11-R (vemurafenib co-treatment 8 µM) it was 0.752 (active).

On to `O=c1[nH]cc(F)c(=O)[nH]1` [Fluorouracil], for which the cell viability in the test with Mel-DCC-11 was 1.46; with NHEM-hTERT, 1.01; in the test with Mel-DCC-11-R (vemurafenib co-treatment 0 µM), 1.14; in the test with Mel-DCC-11-R (vemurafenib co-treatment 8 µM), 1.06.

As to `CC(=O)O[C@H]1C(=O)[C@]2(C)[C@@H](O)C[C@H]3OC[C@@]3(OC(C)=O)[C@@H]2[C@@H](OC(=O)c2ccccc2)[C@]2(O)C[C@H](OC(=O)[C@H](O)[C@@H](NC(=O)c3ccccc3)c3ccccc3)C(C)=C1C2(C)C` [Paclitaxel], the cell viability in the test with NHEM-hTERT is 0.569.

As to `Cc1ccc(NC(=O)c2ccc(CN3CCN(C)CC3)cc2)cc1Nc1nc(-c2cccnc2)cs1` [Masitinib], the cell viability in the test on Mel-DCC-11 is 1.25; with NHEM-hTERT it was 0.801; in the test with Mel-DCC-11-R (vemurafenib co-treatment 0 µM) it was 1.1; in the test on Mel-DCC-11-R (vemurafenib co-treatment 8 µM), 0.944.

With `Nc1ncnc2c1ncn2[C@@H]1O[C@H](CO)[C@@H](O)[C@@H]1O` [Vidarabine], the cell viability is 1.1 with Mel-DCC-11, 1.02 in the test on NHEM-hTERT, 1.11 in the test with Mel-DCC-11-R (vemurafenib co-treatment 0 µM) and 1.1 with Mel-DCC-11-R (vemurafenib co-treatment 8 µM).

As to `Cl.NNc1nncc2ccccc12` [Hydralazine hydrochloride], the cell viability was 1.17 in the test with Mel-DCC-11, 1.12 in the test with NHEM-hTERT, 1.03 in the test on Mel-DCC-11-R (vemurafenib co-treatment 0 µM) and 1.19 with Mel-DCC-11-R (vemurafenib co-treatment 8 µM).

Take `CN(C)N=Nc1[nH]cnc1C(N)=O` [Dacarbazine]: the cell viability with Mel-DCC-11 is 2.24; in the test with NHEM-hTERT, 0.982; in the test on Mel-DCC-11-R (vemurafenib co-treatment 0 µM), 1.04; with Mel-DCC-11-R (vemurafenib co-treatment 8 µM), 1.17.

For `CO[C@H]1C[C@@H]2CC[C@@H](C)[C@@](O)(O2)C(=O)C(=O)N2CCCC[C@H]2C(=O)O[C@H]([C@H](C)C[C@@H]2CC[C@@H](OCCO)[C@H](OC)C2)CC(=O)[C@H](C)/C=C(\C)[C@@H](O)[C@@H](OC)C(=O)[C@H](C)C[C@H](C)/C=C/C=C/C=C/1C` [Everolimus], the cell viability was 1.35 in the test on Mel-DCC-11, 0.964 with NHEM-hTERT, 1.57 in the test on Mel-DCC-11-R (vemurafenib co-treatment 0 µM) and 0.834 in the test on Mel-DCC-11-R (vemurafenib co-treatment 8 µM).

For `CN(C)C/C=C/C(=O)Nc1cc2c(Nc3ccc(F)c(Cl)c3)ncnc2cc1O[C@H]1CCOC1.O=C(O)/C=C\C(=O)O.O=C(O)/C=C\C(=O)O` [Afatinib Dimaleate], the cell viability in the test with NHEM-hTERT is 1.13.

In the case of `CCc1cnn2c(NCc3ccc[n+]([O-])c3)cc(N3CCCC[C@H]3CCO)nc12` [Dinaciclib], the cell viability in the test on Mel-DCC-11 was 0.0557 (active); with NHEM-hTERT, 0.212 (active); with Mel-DCC-11-R (vemurafenib co-treatment 0 µM), 0.062 (active); in the test on Mel-DCC-11-R (vemurafenib co-treatment 8 µM) it was 0.0642 (active).

On to `C#Cc1cccc(Nc2ncnc3cc4c(cc23)OCCOCCOCCO4)c1` [Icotinib], for which the cell viability in the test on Mel-DCC-11 is 1.1; with NHEM-hTERT it was 1.18; in the test with Mel-DCC-11-R (vemurafenib co-treatment 0 µM), 1.1; with Mel-DCC-11-R (vemurafenib co-treatment 8 µM), 0.849.

For the molecule `CC1CCC(C(C)C)C(O)C1` (racemic) [DL-Menthol], the cell viability in the test with NHEM-hTERT is 0.973.

For `COc1ccc2cc3[n+](cc2c1OC)CCc1cc2c(cc1-3)OCO2` [Berberine], the cell viability in the test on Mel-DCC-11 is 1.36; with NHEM-hTERT, 1.1; in the test on Mel-DCC-11-R (vemurafenib co-treatment 0 µM), 1.05; with Mel-DCC-11-R (vemurafenib co-treatment 8 µM), 0.918.

For the molecule `O=c1c(-c2ccc(O)cc2)coc2cc(O)cc(O)c12` [Genistein], the cell viability was 1.04 in the test with Mel-DCC-11, 1.1 with NHEM-hTERT, 0.984 with Mel-DCC-11-R (vemurafenib co-treatment 0 µM) and 1.02 with Mel-DCC-11-R (vemurafenib co-treatment 8 µM).

As to `COc1ccc2c(c1OC)C(=O)O[C@@H]2[C@H]1c2c(cc3c(c2OC)OCO3)CC[NH+]1C.[Cl-]` [Noscapine hydrochloride], in the test on NHEM-hTERT, the cell viability was 1.13.

On to `O=C(c1ccc(F)c(F)c1Nc1ccc(I)cc1F)N1CC(O)([C@@H]2CCCCN2)C1` [Cobimetinib], for which, in the test on NHEM-hTERT, the cell viability was 0.715.

Consider `CCNC(=O)[C@@H]1CCCN1C(=O)[C@H](CCCN=C(N)N)NC(=O)[C@H](CC(C)C)NC(=O)[C@@H](CC(C)C)NC(=O)[C@H](Cc1ccc(O)cc1)NC(=O)[C@H](CO)NC(=O)[C@H](Cc1c[nH]c2ccccc12)NC(=O)[C@H](Cc1cnc[nH]1)NC(=O)[C@@H]1CCC(=O)N1` [Leuprorelin Acetate], for which the cell viability with NHEM-hTERT was 0.879.

Consider `COc1cc2nccc(Oc3ccc(NC(=O)Nc4cc(C)on4)c(Cl)c3)c2cc1OC` [Tivozanib], for which, in the test with NHEM-hTERT, the cell viability is 1.09.

Consider `Nc1ccccc1NC(=O)c1ccc(CNc2nccc(-c3cccnc3)n2)cc1` [Mocetinostat], for which the cell viability was 0.976 in the test on Mel-DCC-11, 0.55 with NHEM-hTERT, 0.558 (active) in the test on Mel-DCC-11-R (vemurafenib co-treatment 0 µM) and 0.545 (active) in the test on Mel-DCC-11-R (vemurafenib co-treatment 8 µM).

For `CC(C)[C@H](NC(=O)[C@H](CC(=O)O)NC(=O)[C@H](CCCCN)NC(=O)[C@@H](N)CCCNC(=N)N)C(=O)N[C@@H](Cc1ccc(O)cc1)C(=O)O` [Thymopentin], the cell viability with Mel-DCC-11 is 1.13; in the test with NHEM-hTERT, 1.01; with Mel-DCC-11-R (vemurafenib co-treatment 0 µM), 1.21; in the test on Mel-DCC-11-R (vemurafenib co-treatment 8 µM), 1.04.

For `COc1cccc2c1C(=O)c1c(O)c3c(c(O)c1C2=O)C[C@@](O)(C(=O)CO)C[C@@H]3O[C@H]1C[C@H](N)[C@H](O)[C@H](C)O1.Cl` [Doxorubicin hydrochloride], the cell viability with NHEM-hTERT was 0.454 (active); in the test on Mel-DCC-11-R (vemurafenib co-treatment 0 µM), 0.166 (active); in the test on Mel-DCC-11-R (vemurafenib co-treatment 8 µM), 0.171 (active).

`CC(C)C[C@H](NC(=O)[C@@H](O)[C@H](N)Cc1ccccc1)C(=O)O` [Ubenimex]: the cell viability in the test with NHEM-hTERT is 0.944; in the test on Mel-DCC-11-R (vemurafenib co-treatment 0 µM) it was 1.12; with Mel-DCC-11-R (vemurafenib co-treatment 8 µM), 0.942.

The values above are taken from the supplement of paper PMC12808144.
